This is a sample that favours compounds with a hit; in the whole collection about 7.8% have one here.
HCV inhibitor: blocks hepatitis C virus | Potency, µM (top dose mostly 41.8 µM), actives largely listed as inhibitors | AID 651820 | 340,000 compounds, 3.4% hits | Huh7.5.1 HCVcc-Cre infection, luciferase reporter, 44 h; active = well fitted inhibition curve with a large enough effect; inconclusive = small, poorly fitted or top-dose-only effect, or another doubt; inactive = no such curve, though single readings can be large or run the other way
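Infectious HCVcc-Cre (~0.5 moi) was added to cells just after compound, with cells seeded 4 h earlier at 1,000 per well. Luciferase activity after 44 h culture reported infection; substrate was incubated 15 min at room temperature before reading.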
Lassa entry inh: Lassa virus entry inhibition; Lassa virus pseudotype entry inhibition, cell reporter; Potency, µM (titrated, usually from 37.9 µM), hits mostly inhibitors; 300,000 compounds, 1.2% hits; calls by dose curve; tested in HEK293 cells; also: nearly all actives have a fitted effect of over 50% in size
HCMV antiviral: human cytomegalovirus inhibition; HFF cells, HCMV-luciferase reporter, 72 h; active compounds read low; activity change, negative = inhibition, % at 57.5 µM; 410,000 compounds, 4.5% hits; in the data active = activity change below about -60%; inconclusive = no clear call, values can overlap the other calls; inactive = above about -39%
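Steps: HFFs plated, 16 h 37C; compounds added; HCMV-luciferase added to MOI 1 PFU/cell; 72 h 37C; OneGlo reagent, 5 min room temperature; luminescence read, normalized to controls.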
VACV mCherry inh: vaccinia inhibition (mCherry reporter); Vaccinia virus mCherry reporter infection, fluorescence; Potency, µM (series often up to 36.5 µM), most hits filed as inhibitors; 310,000 compounds, 0.63% hits; AID 720579; calls by dose curve; tested in A549 cells; also: nearly all actives have a fitted effect of over 35% in size
MARV entry inh: Marburg virus entry inhibition | Marburg virus pseudotyped entry inhibition, cell reporter | Potency, µM (top dose mostly 37.8 µM), most hits filed as inhibitors | 300,000 compounds, 1.8% hits; calls by dose curve; tested in HEK293 cells
VACV Venus inh: vaccinia inhibition (Venus reporter); Vaccinia virus Venus reporter expression, fluorescence; Potency, µM (series often up to 36.5 µM), usual class: inhibitors; 330,000 compounds, 0.46% hits; calls by dose curve; tested in A549 cells; also: nearly all actives have a fitted effect of over 30% in size
Large screens that a line does not name were inactive; ! = not active in a repeat.

COc1ccc(C(=O)Nc2ccc3nc4c(c(Nc5ccc(OC)c(OC)c5)c3c2)CCCC4)c(OC)c1	HCMV antiviral -92, MARV entry inh inconclusive (no result: HCV inhibitor)
CCOC(=O)C1=C(CCc2ccccc2)NC(=O)NC1c1ccc(Br)cc1 (stereo not given)	none (no result: Lassa entry inh, MARV entry inh)
Nc1nc(SCC(=O)Nc2cccc(F)c2)n[nH]1	HCMV antiviral -100.3 (no result: Lassa entry inh, VACV mCherry inh, MARV entry inh, VACV Venus inh)
O=C(c1cccc(F)c1)N1CC(=O)N2[C@H](CO)[C@@H](c3ccc(Br)cc3)[C@@H]2C1	none (no result: HCV inhibitor, Lassa entry inh, VACV mCherry inh, MARV entry inh, VACV Venus inh)
COc1cccc(-c2nc(SCc3cc(=O)c4ccc(C)c(C)c4[nH]3)n[nH]2)c1	none (no result: HCV inhibitor, MARV entry inh)
CN(C(=O)c1ccc(NC(=O)Cc2ccccc2)cc1)c1ccccc1	none (no result: HCV inhibitor)
COc1cccc(C(=O)NC2CCCc3c2cnn3-c2cc(C)cc(C)c2)c1 (stereo not given)	HCV inhibitor inconclusive, Lassa entry inh inconclusive, HCMV antiviral inconclusive, MARV entry inh inconclusive
O=C(NC1CCCCC1)c1nnc2n1CCN(C(=O)c1ccc3occc3c1)C2	none (no result: HCV inhibitor, Lassa entry inh, VACV mCherry inh, MARV entry inh, VACV Venus inh)
CC(=O)c1ccc(N2CCN(C(=O)COc3ccc4ccccc4c3)CC2)cc1	HCMV antiviral -62.0 (no result: HCV inhibitor, Lassa entry inh, MARV entry inh)
COc1ccccc1C1CN(CCNC(=O)c2ccccc2Cl)Cc2ccccc2O1 (stereo not given)	none (no result: HCV inhibitor, Lassa entry inh, HCMV antiviral, MARV entry inh)
CN(C)c1ccc(/C=N/NC(=O)c2ccccn2)cc1	Lassa entry inh inconclusive, MARV entry inh inconclusive
Cc1ccccc1-c1nc(CS(=O)(=O)CC(=O)N(C)C2CCCCC2)c(C)o1	HCV inhibitor 11.2µM!, VACV mCherry inh inconclusive, VACV Venus inh inconclusive (no result: Lassa entry inh)
Cc1ccc(NCc2ccc(O)c3ncccc23)cc1C	HCV inhibitor inconclusive, Lassa entry inh inconclusive, HCMV antiviral -79, MARV entry inh inconclusive
COC(=O)c1ccc(C(=O)NC2CCCc3c2cnn3-c2ccc(C)c(C)c2)cc1 (stereo not given)	HCV inhibitor 13µM, Lassa entry inh inconclusive, HCMV antiviral inconclusive, VACV mCherry inh inconclusive, MARV entry inh inconclusive, VACV Venus inh inconclusive
Cc1csc(Cn2c(CN(C)C)nc3ccccc3c2=O)n1	none
CNc1ccc2ncc(-c3ccc(OC)c(OC)c3)n2n1	HCMV antiviral -83, VACV Venus inh inconclusive (no result: HCV inhibitor, Lassa entry inh, MARV entry inh)
CC12C(=O)N(c3ccc(C(=O)N4CCOCC4)cc3)C(=O)C1C1c3ccccc3C2c2ccccc21 (stereo not given)	HCMV antiviral -101.5 (no result: VACV mCherry inh, VACV Venus inh)
CCN(CC)S(=O)(=O)c1cc(NC(=O)c2cc([N+](=O)[O-])ccc2N2CCOCC2)ccc1C	HCV inhibitor inconclusive, Lassa entry inh inconclusive, HCMV antiviral inconclusive, MARV entry inh 18µM
COc1ccc(COC(=O)N/N=C2\C[C@@H](O)[C@@H](O)[C@@H]3[C@@H]4C(=O)N(Cc5ccc6c(c5)OCO6)C(=O)[C@@H]4CC[C@@H]23)cc1	none (no result: HCV inhibitor, Lassa entry inh, HCMV antiviral, VACV mCherry inh, VACV Venus inh)
CCCCC(=O)NC(c1ccc(C(C)C)cc1)c1ccc2cccnc2c1O (stereo not given)	HCV inhibitor 2.82µM, HCMV antiviral -102.9 (no result: Lassa entry inh, VACV mCherry inh, MARV entry inh, VACV Venus inh)
CCOC(=O)Cc1nnc(Nc2ccc(C)cc2C)c2ccccc12	HCMV antiviral -60
Cc1ccc(/C=N/Nc2nnc(Cl)c3ccccc23)cc1	Lassa entry inh inconclusive, MARV entry inh 10µM
COc1cccc(NC(=O)c2sc3nc(C)c(C(=O)Nc4ccc(C)cc4C)c(-c4ccc(C)o4)c3c2N)c1	Lassa entry inh inconclusive, MARV entry inh inconclusive (no result: HCV inhibitor)
CCOC(=O)C1=C(c2ccccc2)NC(=O)NC1c1ccc(O)c(Cl)c1 (stereo not given)	HCMV antiviral -101.6 (no result: Lassa entry inh, VACV mCherry inh, MARV entry inh, VACV Venus inh)
COCCN1CCCC(CNCc2cn(C)nc2-c2ccc(Oc3ccccc3)cc2)C1 (stereo not given)	HCV inhibitor 14.1µM, HCMV antiviral inconclusive (no result: Lassa entry inh, VACV mCherry inh, MARV entry inh, VACV Venus inh)
CCOC(=O)[C@]12Cc3cc(OC)ccc3[C@H]1N(C)C(=O)c1ccccc12	none (no result: HCV inhibitor, Lassa entry inh, MARV entry inh)
CC(C)(C)c1cc(C(=O)NNc2cccc(Cl)c2)n(Cc2ccccc2)n1	Lassa entry inh inconclusive, HCMV antiviral -73.0, MARV entry inh 11.2µM
C[C@H](NC(=O)OC(C)(C)C)C(=O)N/N=C/C1=Cc2ccccc2OC1	HCMV antiviral -78 (no result: Lassa entry inh, VACV mCherry inh, MARV entry inh, VACV Venus inh)
CC(C)COc1ccc(-c2nnc(-c3ccco3)o2)cc1	HCV inhibitor inconclusive, Lassa entry inh 7.3µM, MARV entry inh inconclusive (no result: VACV mCherry inh, VACV Venus inh)
Cc1ccc(-n2c(C)cc(C(=O)NS(=O)(=O)c3ccc(C)cc3)c2C)cc1	none
COc1ccc(CN2c3ccccc3C(=O)CS2(=O)=O)cc1OC	none (no result: HCV inhibitor, Lassa entry inh, VACV mCherry inh, MARV entry inh, VACV Venus inh)
Cc1cccc(-n2ncc3c2CCCC3NC(=O)CN2CCCC2=O)c1C (stereo not given)	Lassa entry inh inconclusive, MARV entry inh inconclusive
COc1ccc(CCNC(=O)c2cnc3sc(N4CCCC4)nn3c2=O)cc1OC	none (no result: HCV inhibitor, MARV entry inh)
CN(C(=O)COC(=O)c1ccc2c(c1)OCCO2)c1ccccc1	HCMV antiviral -69, MARV entry inh inconclusive
CN1CCc2nc(SCC(=O)OC(C)(C)C)c(C#N)cc2C1	HCV inhibitor 3.98µM, VACV mCherry inh inconclusive, MARV entry inh inconclusive
Cc1nnc(N/N=C\c2ccc(-c3ccccc3[N+](=O)[O-])o2)n1N	VACV mCherry inh inconclusive, MARV entry inh inconclusive, VACV Venus inh 22.4µM
CCCn1cc(C(=O)OCC)c(=O)c2cc(F)c(F)cc21	MARV entry inh inconclusive
COc1cccc(-c2nnc(NC(=O)CCS(=O)(=O)c3ccc(C)cc3)o2)c1	VACV mCherry inh 10µM, MARV entry inh inconclusive, VACV Venus inh inconclusive
Cc1nnc(Sc2nc3ccccc3o2)c2ccccc12	HCV inhibitor inconclusive, VACV mCherry inh inconclusive, VACV Venus inh inconclusive
CCc1nnc(N/N=C/c2ccc(-c3ccc([N+](=O)[O-])cc3)o2)n1N	VACV mCherry inh inconclusive, MARV entry inh inconclusive, VACV Venus inh inconclusive
CCOc1ccc(CN(CCO)CCO)cc1[N+](=O)[O-]	HCMV antiviral -68
CN(C)Cc1nc2ccccc2c(=O)n1Cc1nc(-c2cc3ccccc3o2)cs1	HCV inhibitor inconclusive, MARV entry inh 11µM
Cc1ccc(C(=O)NNC(=O)CSc2n[nH]c(-c3cccnc3)n2)cc1	HCMV antiviral -103.5
O=C(/C=C/c1ccccc1)c1ccc(NC2=NCCCS2)cc1	MARV entry inh inconclusive
CCNC(=S)NNC(=O)c1cc(-c2ccc(OC)cc2)nc2ccccc12	Lassa entry inh 3.3µM, MARV entry inh 0.65µM
CCCN1CCC(NCc2cn(C)nc2-c2ccc(Oc3ccccc3)cc2)CC1	HCV inhibitor 11.2µM, HCMV antiviral inconclusive (no result: Lassa entry inh, VACV mCherry inh, VACV Venus inh)
O=S(=O)(c1ccccc1)c1c2c(cc3ccc(Cl)cc13)CCC2	none (no result: HCV inhibitor, Lassa entry inh, VACV mCherry inh, MARV entry inh, VACV Venus inh)
CC(=O)Nc1ccc(C=NNc2nnc(NN=Cc3ccc(NC(C)=O)cc3)c3ccccc23)cc1	HCV inhibitor 22µM, Lassa entry inh 1.6µM, MARV entry inh inconclusive
C[n+]1ccccc1/C=C1\Sc2ccccc2N1CCO	HCV inhibitor inconclusive, Lassa entry inh inconclusive, HCMV antiviral inconclusive
C[C@@H]1CC[C@H]2C(=O)O[C@@H](Cc3ccccc3)CN2[C@H]1c1ccc(Br)cc1	none (no result: HCV inhibitor, Lassa entry inh, HCMV antiviral, VACV mCherry inh, VACV Venus inh)
